# ± gives the standard deviation of the averaged measurements.
# Assays:
# [1] = test system: DLD1; assay: cell viability (CellTiter-Glo) relative to plate median (fraction of plate median); higher = more viable cells; conditions: 5 µM; treatment time 24 h; reporter: 7TFP
# In short: (§1)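 Colorectal cancer lines with stably integrated lentiviral TCF/Wnt firefly luciferase reporters received library compounds at a final 5 µM, 24 h after seeding into 384-well plates, for a 24 h exposure. Reported figures are plate-median-normalised firefly luciferase or CellTiterGlo luminescence per well. They average two independent replicates.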
# [2] = test system: HCT116; assay: as above; conditions: 5 µM; treatment time 24 h; reporter: TCF4/Wnt
# In short: as §1
# [3] = test system: SW480; assay: as above; conditions: 5 µM; treatment time 24 h; reporter: 7TFP
# In short: as §1
# [4] = test system: DLD1; assay: TCF/Wnt firefly luciferase reporter signal relative to plate median (fraction of plate median); higher = higher Wnt reporter signal; conditions: 5 µM; treatment time 24 h; reporter: 7TFP
# In short: as §1
# [5] = test system: SW480; assay: as above; conditions: 5 µM; treatment time 24 h; reporter: 7TFP
# In short: as §1
SMILES,cell viability [1],cell viability [2],cell viability [3],TCF/Wnt firefly luciferase reporter signal [4],TCF/Wnt firefly luciferase reporter signal [5]
CC(=O)OC1CC[C@@]2(C)C(CC[C@H]3[C@@H]4CC=C(C(C)=O)[C@@]4(C)C(=O)C[C@@H]32)C1 (stereo not given in full),1 ± 0.012,1.05 ± 0.081,1.04 ± 0.072,1.08 ± 0.014,1.06 ± 0.05
CC1(C)CC[C@]2(C(=O)O)CC[C@]3(C)C(=CC[C@@H]4[C@@]5(C)CC[C@H](O)C(C)(C)[C@@H]5[C@H](O)C[C@]43C)[C@@H]2C1,0.946 ± 0.076,0.955 ± 0.092,0.992 ± 0.026,0.952 ± 0.018,1.04 ± 0.057
CC(=O)O[C@H]1C[C@@H](O)C(C)(C)[C@@H]2C[C@@H](OC(C)=O)[C@]3(C)[C@H](CC[C@@]4(C)[C@@H](c5ccoc5)OC(=O)[C@H]5O[C@@]534)[C@@]12C,1.04 ± 0.069,0.947 ± 0.066,0.945 ± 0.016,1.04 ± 0.067,0.978 ± 0.011
COC(=O)/C(=C1/OC(=O)C(c2ccccc2)=C1O)c1ccccc1,1.06 ± 0.057,1.02 ± 0.12,1.07 ± 0.064,1.05 ± 0.14,1.1 ± 0.05
CC(C)C[C@H]1C(=O)N2CCC[C@H]2C(=O)N1O [Cyclo(hydroxyleucylprolyl)],0.978 ± 0.074,0.973 ± 0.081,0.988 ± 0.088,0.949 ± 0.0042,1.05 ± 0.071
Cc1cc(O)c(C=O)c2c1C(=O)Oc1c(COC(=O)/C=C/C(=O)O)c(O)c(C(=O)O)c(C)c1O2,0.992 ± 0.026,1.05 ± 0.021,0.966 ± 0.011,0.933 ± 0.12,0.939 ± 0.12
C=CC1=C(C)/C(=C/c2[nH]c(Cc3[nH]c(/C=C4\NC(=O)C(C)=C4C=C)c(C)c3CCC(=O)O)c(CCC(=O)O)c2C)NC1=O,1.04 ± 0.087,1.03,0.98 ± 0.018,0.964 ± 0.15,0.936 ± 0.018
CC(C)(Sc1cc(C(C)(C)C)c(O)c(C(C)(C)C)c1)Sc1cc(C(C)(C)C)c(O)c(C(C)(C)C)c1,0.947 ± 0.034,0.987 ± 0.061,0.955 ± 0.028,1.01 ± 0.035,1.035 ± 0.0071
CON,1.03 ± 0.093,1.01 ± 0.046,0.984 ± 0.018,0.982 ± 0.04,0.981 ± 0.027
CC(C)CCCC(C)N (stereo not given),0.99 ± 0.012,0.929 ± 0.031,0.9345 ± 0.0092,0.875 ± 0.03,0.9465 ± 0.0078
COc1cc2c(cc1OC)C1(O)C(=O)c3ccc(O)c(C(=O)O)c3OC1CO2 (stereo not given),1.05 ± 0.035,1.04 ± 0.059,1.08 ± 0.014,0.9145 ± 0.005,0.984 ± 0.14
COC(=O)C[C@H]1C(C)(C)C(=O)[C@@H]2CC3=C(CC[C@]4(C)C3=CC(=O)O[C@H]4c3ccoc3)[C@@]1(C)C2=O,0.96 ± 0.032,0.979 ± 0.058,0.944 ± 0.018,0.782 ± 0.35,0.954 ± 0.029
CC(C)(Oc1ccc(CCNC(=O)c2ccc(Cl)cc2)cc1)C(=O)O,1.05 ± 0.014,1.06 ± 0.064,1 ± 0.069,0.919 ± 0.016,0.986 ± 0.02
COC(=O)C[C@H]1C(C)(C)[C@@H](OC(C)=O)[C@@H]2CC3C4CC(=O)O[C@@H](c5ccoc5)[C@]4(C)CCC3[C@@]1(C)C2=O (stereo not given in full),1.05 ± 0.042,0.946 ± 0.011,1.015 ± 0.0071,0.966 ± 0.1,1.005 ± 0.0071
CC(C)Cn1c(=O)n(C)c(=O)c2nc[nH]c21,0.956 ± 0.048,1.04 ± 0.05,0.9585 ± 0.0092,0.972 ± 0.054,0.987 ± 0.018
Fc1ccc([C@@H]2CCNC[C@H]2COc2ccc3c(c2)OCO3)cc1,0.977 ± 0.021,1.02 ± 0.12,1.02 ± 0.021,1.1 ± 0.085,1.13 ± 0.042
O=C(CNC(=O)c1ccc(Cl)cc1)NO,0.978 ± 0.025,1 ± 0.041,0.931 ± 0.026,1.03 ± 0.048,1.13 ± 0.028
CC(=O)OCC(=O)[C@@]12OC(C)(C)O[C@@H]1C[C@H]1[C@@H]3C[C@H](F)C4=CC(=O)C=C[C@]4(C)[C@@]3(F)[C@@H](O)C[C@@]12C,1.01 ± 0.023,1 ± 0.05,0.969 ± 0.044,1.03 ± 0.072,1.06 ± 0.093
CN(C)CCOC(=O)C(c1ccccc1)C1(O)CCCC1 (stereo not given),0.986 ± 0.0014,1.07 ± 0.099,1 ± 0.013,1.12 ± 0.12,1.05 ± 0.12
CCCSc1ccc2[nH]c(NC(=O)OC)nc2c1,0.966 ± 0.039,0.893 ± 0.17,0.986 ± 0.016,1.1 ± 0.028,1.04 ± 0.1
O=C(O)c1cc(=O)c2c(Cl)cc(Cl)cc2[nH]1,0.944 ± 0.12,0.968 ± 0.059,0.976 ± 0.091,0.835 ± 0.021,0.911 ± 0.052
CCCCCc1c2c(cc(O)c1C(=O)O)OC(=O)c1c(cc(OC)cc1C(=O)CCCC)O2,0.958 ± 0.036,0.973 ± 0.14,1 ± 0.013,0.963 ± 0.034,1.05 ± 0.16
CC(C)=CCc1c2c(c3occ(-c4ccc(O)c(O)c4)c(=O)c3c1O)C=CC(C)(C)O2,0.997 ± 0.033,1.04 ± 0.067,1.03 ± 0.028,0.996 ± 0.077,1.02 ± 0.021
O=C(Cn1ccnc1[N+](=O)[O-])NCCO,0.992 ± 0.04,0.989 ± 0.1,0.9935 ± 0.0092,1.09 ± 0.17,1.02 ± 0.038
Cc1ccc(C)c(OCCCC(C)(C)C(=O)O)c1,0.985 ± 0.092,0.986 ± 0.034,1.01 ± 0.015,1.015 ± 0.0071,1.06 ± 0.05
COc1ccc(C(=O)Oc2ccc(/C=N/NC(N)=O)cc2)cc1 [Anthramycin derivative (C16H15N3O4)],1.2 ± 0.2,0.991 ± 0.07,1.02 ± 0.071,0.938 ± 0.12,1.05 ± 0.028
COc1ccc(-c2cc(=O)c3c(O)c(OC)c(O[C@@H]4O[C@H](CO[C@@H]5O[C@@H](C)[C@H](O)[C@@H](O)[C@H]5O)[C@@H](O)[C@H](O)[C@H]4O)cc3o2)cc1,0.933 ± 0.087,0.951 ± 0.056,0.897 ± 0.056,1.07 ± 0.035,1.08 ± 0.021
COC(=O)Nc1nc2cc(Sc3ccccc3)ccc2[nH]1,1.01 ± 0.014,1.03,1.03 ± 0.05,0.99 ± 0.071,0.995 ± 0.05
COc1cc(O)c2c(=O)c(O)c(-c3ccc(O)c(O)c3)oc2c1,1.06 ± 0.014,0.992 ± 0.11,1.065 ± 0.0071,1 ± 0.12,1.045 ± 0.0071
O=C(O)c1cc(=O)c2ccccc2[nH]1,1.01 ± 0.021,0.968 ± 0.16,0.9555 ± 0.0064,0.8765 ± 0.0078,0.986 ± 0.048

# Source: the supplement of paper PMC6522484
